# Assay results published in PubChem BioAssay (NCATS).
# “And” between values parts separate entries of the source, which are not always exact repeats. Identical values can stand only once. Records with an inconclusive call do not appear. Entries that show only a call come without a potency. The source made the active and inactive calls. Unless noted, calls follow the shape of the dose curve; as a rule, active = well fitted curve in the direction sought with a large enough effect; inconclusive = small, poorly fitted or top-dose-only effect, or another doubt; inactive = no such curve, though single readings can be large; an effect the other way counts as inactive or inconclusive.
# What was measured:
# [1] = molecular target: Voltage-gated inwardly rectifying potassium channel KCNH2 (Homo sapiens) (UniProt Q12809); experiment: qHTS Assay for Small Molecule Inhibitors of the Human hERG Channel Activity (AID 588834);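 also: lower thallium flux fluorescence means stronger hERG block; nearly all actives have a fitted effect of over 50% in size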; also: potency is read from the fitted curve at half-maximal effect
# Chain of Voltage-gated inwardly rectifying potassium channel KCNH2 (Homo sapiens) (Q12809 whole entry, looked up): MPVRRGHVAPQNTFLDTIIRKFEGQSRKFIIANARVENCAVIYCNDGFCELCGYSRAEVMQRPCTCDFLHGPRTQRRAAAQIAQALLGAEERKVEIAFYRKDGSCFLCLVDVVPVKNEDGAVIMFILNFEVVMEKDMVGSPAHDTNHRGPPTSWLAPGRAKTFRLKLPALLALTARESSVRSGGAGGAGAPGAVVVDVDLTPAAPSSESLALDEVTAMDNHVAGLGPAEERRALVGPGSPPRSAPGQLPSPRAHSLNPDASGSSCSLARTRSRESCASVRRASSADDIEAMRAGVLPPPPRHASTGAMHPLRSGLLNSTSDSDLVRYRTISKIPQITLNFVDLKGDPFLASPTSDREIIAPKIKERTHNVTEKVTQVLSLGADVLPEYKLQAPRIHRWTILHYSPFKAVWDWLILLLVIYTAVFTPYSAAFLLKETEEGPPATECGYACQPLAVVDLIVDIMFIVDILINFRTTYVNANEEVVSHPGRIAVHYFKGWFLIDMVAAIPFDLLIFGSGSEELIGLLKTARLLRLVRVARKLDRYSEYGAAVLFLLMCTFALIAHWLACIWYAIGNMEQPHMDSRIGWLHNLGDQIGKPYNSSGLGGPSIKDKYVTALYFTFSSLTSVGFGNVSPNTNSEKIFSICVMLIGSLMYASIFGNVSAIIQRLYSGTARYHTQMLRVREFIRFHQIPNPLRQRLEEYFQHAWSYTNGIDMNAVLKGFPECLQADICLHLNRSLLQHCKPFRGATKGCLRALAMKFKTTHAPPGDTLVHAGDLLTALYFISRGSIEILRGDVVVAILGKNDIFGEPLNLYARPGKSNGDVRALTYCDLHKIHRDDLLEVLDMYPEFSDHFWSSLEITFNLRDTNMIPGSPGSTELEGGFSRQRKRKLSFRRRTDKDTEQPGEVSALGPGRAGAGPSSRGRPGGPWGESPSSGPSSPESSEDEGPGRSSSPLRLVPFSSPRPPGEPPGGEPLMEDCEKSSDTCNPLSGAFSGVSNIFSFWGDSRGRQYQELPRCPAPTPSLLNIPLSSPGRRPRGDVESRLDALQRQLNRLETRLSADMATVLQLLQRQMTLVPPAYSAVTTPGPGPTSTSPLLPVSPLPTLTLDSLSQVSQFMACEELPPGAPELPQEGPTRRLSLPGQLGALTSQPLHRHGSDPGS
# How it was run: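 U2OS cells BacMam-transduced with hERG, 2000 cells/well, compound ~10 min at 37 °C before stimulation buffer. FluxOR thallium flux fluorescence read kinetically on FDSS; decrease indicates block; AC50 from Hill fits.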
# [2] = molecular target: Luciferin 4-monooxygenase (Photinus pyralis) (UniProt P08659); experiment: Biochemical firefly luciferase enzyme assay for NPC (AID 624030);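 also: purified P. pyralis luciferase at 10 nM with luciferin and ATP substrate; series mostly up to about 59 µM; nearly all actives have a fitted effect of over 70% in size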
# Chain of Luciferin 4-monooxygenase (Photinus pyralis) (P08659 whole entry, looked up): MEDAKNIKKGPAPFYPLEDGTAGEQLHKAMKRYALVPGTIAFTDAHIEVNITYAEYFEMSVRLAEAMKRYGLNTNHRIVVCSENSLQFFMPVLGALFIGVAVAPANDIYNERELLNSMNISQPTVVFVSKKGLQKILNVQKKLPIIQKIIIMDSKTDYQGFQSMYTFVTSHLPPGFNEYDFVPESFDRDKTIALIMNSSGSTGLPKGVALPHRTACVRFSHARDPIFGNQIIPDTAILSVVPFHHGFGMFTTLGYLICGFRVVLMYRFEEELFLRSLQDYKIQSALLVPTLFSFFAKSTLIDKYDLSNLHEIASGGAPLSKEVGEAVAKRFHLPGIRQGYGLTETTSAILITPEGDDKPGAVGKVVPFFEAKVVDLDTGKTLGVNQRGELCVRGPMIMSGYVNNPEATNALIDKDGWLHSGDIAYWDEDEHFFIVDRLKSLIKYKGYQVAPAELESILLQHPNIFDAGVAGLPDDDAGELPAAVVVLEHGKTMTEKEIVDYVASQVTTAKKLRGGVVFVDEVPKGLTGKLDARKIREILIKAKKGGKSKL
# How it was run: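 Counter-screen for direct inhibition of the luciferase enzyme by approved-drug library compounds, run at 10 nM enzyme in 50 mM Tris acetate (final). Luminescence was read within 5 min of enzyme-buffer addition and normalized to PTC124 versus DMSO (0%).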
# [3] = S16 Schwann cell viability assay (CellTiter-Glo assay) (AID 624031);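 also: native untransfected S16 rat Schwann cells; cellular ATP luminescence as a viability measure; series mostly up to about 58 µM; nearly all actives have a fitted effect of over 70% in size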
# How it was run: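 Parental S16 cells, 24 h compound, 37 °C. ATP-luminescence viability; DMSO = 0% activity, empty wells as reference; curves classified by fit quality and efficacy.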
# [4] = S16 Schwann cell PMP22 intronic element firefly luciferase assay (AID 624032); also: nearly all actives have a fitted effect of over 30% in size; also: potency is read from the fitted curve at half-maximal effect
# How it was run: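 Rat S16 Schwann cells stably carrying a PMP22 intronic element-driven Fluc reporter were seeded overnight, then exposed to compounds for 24 h at 37 °C. Luminescence was normalized to PTC124 (positive control) and DMSO (0% activity).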
# [5] = S16 Schwann cell PMP22 intronic element beta-lactamase assay (AID 624044; calls by dose curve; also: nearly all actives have a fitted effect of over 15% in size)
# How it was run: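 Rat S16 Schwann cells with beta-Lac driven by a PMP22 intronic element, compound-treated 24 h at 37 °C. LiveBLAzer FRET B/G read: 460 nm normalized to potassium clavulanate vs DMSO; 535 nm FRET as viability; concentration-effect curves classified.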
SMILES,Potency [1],Potency [2],Potency [3],Potency [4],Potency [5]
CC1(C)CO[C@@H](CC(=O)O)CN1,inactive,inactive,inactive,inactive,–
CC[C@@]1(c2ccccc2)NC(=O)N(C)C1=O,inactive,inactive,inactive,inactive,inactive
O=C(CCCN1CCN(c2ccccn2)CC1)c1ccc(F)cc1,5.01 µM (active),inactive,inactive,inactive,–
Nc1ccc(S(=O)(=O)Nc2ccc(Cl)nn2)cc1,inactive,inactive,inactive,inactive,–
CCCCCCCCCCCCCCCC(=O)NCCO,inactive,inactive,inactive,inactive,inactive
C=Cc1c(C)c2cc3[nH]c(cc4nc(cc5nc(cc1[nH]2)C(C)=C5CCC(=O)O)C(CCC(=O)O)=C4C)c(C)c3C=C,inactive,inactive,inactive,12.8 µM (active),inactive
O=c1cc[nH]c(=O)[nH]1,inactive,inactive,inactive,inactive,–
Cc1ccc(C(C)C)cc2c(C)ccc1-2,–,inactive,inactive,inactive,inactive
CC1(C)OC(=O)NC1=O,inactive,inactive,–,inactive,–
CNCCCC1c2ccccc2C=Cc2ccccc21,–,inactive,–,12.3 µM (active),–
Nc1ncnc2c1ncn2[C@@H]1O[C@H](CO)[C@@H](O)[C@H]1O,–,inactive,inactive,inactive,–
CN1CCC[C@@H]1Cc1c[nH]c2ccc(CCS(=O)(=O)c3ccccc3)cc12,12.6 µM (active),inactive,–,inactive,–
CC(C)c1c(C(=O)Nc2ccccc2)c(-c2ccccc2)c(-c2ccc(F)cc2)n1CC[C@@H](O)C[C@@H](O)CC(=O)O,–,inactive,inactive,inactive,–
CN1CCN(C2Cc3ccccc3Sc3ccc(Cl)cc32)CC1 (centres undefined),1.12 µM (active),inactive,–,–,inactive
CCCCN(CCCC)CCCOC(=O)c1ccc(N)cc1,–,inactive,inactive,inactive,–
